Results from PubChem BioAssay AID2551 (National Center for Advancing Translational Sciences (NCATS), 2010).
The campaign covered roughly 310,000 compounds. About 17,000 (5.5%) were called active. Not shown: some 11% with an inconclusive outcome. Many of the other results were omitted from the sample, so actives are more common in it than they were. Values without a mark were called inactive. Calls follow the shape of the dose curve; as a rule, active = well fitted inhibition curve with a large enough effect; inconclusive = small, poorly fitted or top-dose-only effect, or effect the other way; inactive = no such curve, though single readings can be large or run the other way.

What follows are compounds tested against Nuclear receptor ROR-gamma (Mus musculus) (UniProt P51450) (assay: qHTS for inhibitors of ROR gamma transcriptional activity). Details: Drosophila S2 Gal4-RORgamma UAS-luciferase reporter, 20 h; series mostly up to 53.6 µM; activity change, negative = inhibition: at the top concentration.
Nuclear receptor ROR-gamma (Mus musculus), sequence (P51450 whole entry, looked up, the tested form may be a part): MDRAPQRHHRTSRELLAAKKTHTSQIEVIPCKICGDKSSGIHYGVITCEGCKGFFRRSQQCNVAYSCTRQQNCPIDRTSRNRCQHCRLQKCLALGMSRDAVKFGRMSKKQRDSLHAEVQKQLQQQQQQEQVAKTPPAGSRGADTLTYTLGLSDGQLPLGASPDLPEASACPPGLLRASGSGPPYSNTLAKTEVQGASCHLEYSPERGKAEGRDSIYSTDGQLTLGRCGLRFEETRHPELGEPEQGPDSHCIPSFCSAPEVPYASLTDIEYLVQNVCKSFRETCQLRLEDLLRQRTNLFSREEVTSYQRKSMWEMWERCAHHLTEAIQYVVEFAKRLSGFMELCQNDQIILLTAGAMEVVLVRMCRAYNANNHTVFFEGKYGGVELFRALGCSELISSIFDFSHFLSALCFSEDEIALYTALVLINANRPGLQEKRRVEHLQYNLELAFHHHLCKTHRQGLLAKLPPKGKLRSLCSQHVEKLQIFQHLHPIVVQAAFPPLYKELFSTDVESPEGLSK
In short: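 Compounds are pin-transferred onto Drosophila Schneider cells expressing a copper-inducible Gal4–ROR gamma transactivation domain fusion. After 1 hr, copper sulfate is added to 700 uM final; luciferase is read 20 hr later.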
% is scaled to controls: 0 for no effect and ±100 for the full control effect; potency is read from the fitted curve at half-maximal effect.
Also: nearly all actives have a fitted effect of over 60% in size.

Row | Structure (SMILES) | activity change, negative = inhibition [%] | Potency
1 | COCn1c(C(O)c2ccccc2)cc2ccccc21 (centres undefined) | 14.4 | –
2 | COc1ccc(C(=O)NC2CC2)cc1OC1CCN(C/C=C/c2ccccc2)CC1 | -0.323 | –
3 | O=C(NCCCN1CCCCC1)C1CC(=O)N(CCc2ccccc2)C1 (centres undefined) | -16.4 | –
4 | COc1ccc(/C=N/Nc2cc(N3CCOCC3)nc(C)n2)c(OC)c1 | 21.5 | –
5 | Cc1cc(C)cc(NC(=O)NCc2ccccn2)c1 | 11.9 | –
6 | CCOc1ccc(CN2CCN(Cc3ccc4cc(F)ccc4n3)CC2CCO)cc1 (centres undefined) | -21.1 | –
7 | COc1ccc(-c2c(C#Cc3ccccc3)c3ccccc3n2C)cc1 | 37.9 | –
8 | O=C(c1cccc(Cl)c1)N1CCN(Cc2ccccc2)CC1 | 5.8 | –
9 | Cc1cc(SCC(=O)NCCN2C(=O)CSC2=O)nc2ccccc12 | – | 11.2 µM (active)
10 | Cc1ccc(C(=O)Nc2nnc(C3=COCCO3)o2)cc1C | – | 0.282 µM (active)
11 | CS(=O)(=O)N(CC(=O)N1CCOCC1)c1cccc(Cl)c1Cl | -9.65 | –
12 | Cc1ccccc1OCC(=O)Nc1ccc(S(=O)(=O)N2CCOCC2)cc1 | -1.13 | –
13 | CC1(C)C2CC=C(/C=N/NC(=O)c3ccc(Cl)cc3)C1C2 (centres undefined) | – | 12.6 µM (active)
14 | COc1ccc(OC)c(C2C3=C(N=c4s/c(=C\c5cccc(O)c5)c(=O)n42)c2ccccc2CC3)c1 (centres undefined) | – | 12.6 µM (active)
15 | Cc1cccc(OCC(=O)NC(=S)Nc2ccccc2N2CCOCC2)c1 | – | 11.2 µM (active)
16 | O=C(C1CC1)N1N=C(c2ccc(Br)cc2)CC1(O)C(F)(F)F (centres undefined) | -5.41 | –
17 | CC1CN(C(=O)CCC(=O)NCc2cccnc2)c2ccccc2O1 (centres undefined) | -22.8 | –
18 | O=C(c1cc(-c2ccc(Cl)cc2)on1)N1CCN(c2ccccc2)CC1 | -6.49 | –
19 | Cc1cccc(C)c1NC(=O)CSc1nnc(-c2ccccc2)n1Cc1ccc2c(c1)OCO2 | 2.3 | –
20 | Cc1ccc(-c2cc(C(F)(F)F)n3ncc(C(=O)N4CCCCC4c4cccnc4)c3n2)cc1 (centres undefined) | 12 | –
21 | Cc1cccnc1NC(=O)c1cccc(S(=O)(=O)N2CCN(c3ccc(F)cc3)CC2)c1 | -44 | –
22 | COc1ccc(CC(=O)NC2CCSc3ccccc32)cc1OC (centres undefined) | 7.66 | –
23 | Cc1c(CCC(=O)N[C@@H](CC(C)C)C(=O)O)c(=O)oc2c(C)c3oc4c(c3cc12)CCCC4 | -39.1 | –
24 | O=C(Nc1cccc(C(F)(F)F)c1)c1cnccn1 | 27.2 | –
25 | COc1ccc2[nH]c(=O)c(C3c4cc(OC)c(OC)cc4CCN3C(=O)c3ccco3)cc2c1 (centres undefined) | -0.908 | –
26 | COc1cccc(CN(C)CC2CCCN(CCc3ccc(Cl)cc3)C2)c1OC (centres undefined) | -32 | –
27 | C#CCN(N(C)c1ncc(C(F)(F)F)cc1Cl)S(=O)(=O)c1ccc2ccccc2c1 | -20.3 | –

Row | Structure (SMILES) | activity change, negative = inhibition [%] | Potency
28 | COC(=O)c1ccc(NC(=O)CSc2nnc(C3CC3)n2C)cc1 | -18.9 | –
29 | O=C(NNc1ccccn1)c1ccc(Cl)nc1 | – | 12.6 µM (active)
30 | CCCCC[C@H]1CN(C2CCCCC2)C(=O)[C@@H]1CC(=O)NCc1ccc(OC)cc1 | 30.1 | –
31 | CC(=O)Nc1ccc(Nc2ncnc3c2nnn3Cc2ccccc2Cl)cc1 | -0.255 | –
32 | CCOc1cc2[nH]c(=S)n(CCCN3CCCC3=O)c(=O)c2cc1OCC | -1.37 | –
33 | Cc1cc(C)nc(NC2=NCC(=O)N2c2ccc(Cl)cc2)n1 | – | 0.224 µM (active)
34 | Cc1cc(C)cc(NC(=S)NCCCN2CCOCC2)c1 | -41.7 | –
35 | CCc1ccc(N(CC(=O)NCc2cccnc2)S(=O)(=O)c2ccccc2)cc1 | – | 14.1 µM (active)
36 | COc1ccc(C(=O)C2CCCN(C(=O)c3cc(C)on3)C2)cc1F (centres undefined) | 11 | –
37 | Cc1cc(-c2ccc(S(=O)(=O)N3CCN(c4cccc(C(F)(F)F)c4)CC3)s2)on1 | -0.982 | –
38 | COc1ccccc1NC(=S)N1CCN(C(c2ccccc2)c2ccccc2)CC1 | – | 3.55 µM (active)
39 | CCOC(=O)CSc1nnc(CNc2nc(-c3ccccc3)cs2)n1C | 6.34 | –
40 | CCSc1ncc(Cl)c(C(=O)Nc2cc(C)ccc2C)n1 | 13.3 | –
41 | C=CCn1c(SCC(=O)NC)nnc1C12CC3CC(CC(C3)C1)C2 | -9.51 | –
42 | O=C(CCC(=O)c1cccs1)NC1CCCCCC1 | 9.7 | –
43 | CCC(C)(C)n1nnnc1C(c1ccc(OC)c(OC)c1)N1CCN(C(=O)c2ccco2)CC1 (centres undefined) | -1.65 | –
44 | O=C(CNC(=O)c1ccc(Br)o1)Nc1ccccc1 | -27.4 | –
45 | CC(C(=O)c1ccc(-c2ccccc2)cc1)[n+]1cccc(Br)c1 (centres undefined) | 44.4 | –
46 | CN(C)c1nc(NN)nc(Nc2ccc(F)cc2)n1 | – | 7.94 µM (active)
47 | Cc1nnc(NC(=O)CCCOc2ccccc2)s1 | 12.3 | –
48 | CCOCc1nnc(NC(=O)CCS(=O)(=O)Cc2ccccc2)s1 | 10.4 | –
49 | O=C(Nc1ccccc1C(=O)Nc1ccncc1)c1ccc([N+](=O)[O-])cc1 | 25.4 | –
50 | COc1ccc(/C=N/NC(=O)c2ccncc2)cc1CN1CCCc2ccccc21 | – | 11.2 µM (active)
51 | CC(C)c1ccc(NC(=S)NNc2ccc(Cl)c(C(=O)O)c2)cc1 | -2.28 | –
52 | O=C1N/C(=C/c2cccn2-c2ccccc2)C(=O)N1c1cccc(Cl)c1 | -33 | –
53 | COc1cc(/C=N/Nc2nc3ccccc3s2)ccc1O | -23 | –
54 | COc1ccc(/C=C/C(=O)NC(=S)NN2CCCCC2c2cccnc2)cc1 (centres undefined) | – | 7.08 µM (active)
